# Measured potencies and affinities stand elsewhere. Calls of active or inactive are those of the source. The rule behind the calls is not given here.
# Experiment: mammalian cell viability reduction – secondary assay, cytotoxicity control for West Nile virus antiviral project, dose response (AID 1650)
# Details: Mammalian host cell viability, cytotoxicity counter-screen; series mostly up to 10 µM; viability: at the top concentration
row,Structure (SMILES),viability
1,CN1CCCC(n2nc(Cc3ccc(Cl)cc3)c3ccccc3c2=O)CC1 (centres undefined),83.8% (inactive)
2,Cn1c(=O)n(CCCOc2ccc(Br)cc2)c2ccccc21,76.2% [at 20 µM] (inactive)
3,CCN1CCN(C(=S)Nc2ccc3nc(N4CCN(CC)CC4)cc(C)c3c2)CC1,84.6% [at 20 µM] (inactive)
4,COc1cccc(C2CC(c3c(-c4ccccc4)c4cc(Cl)ccc4[nH]c3=O)=NN2S(C)(=O)=O)c1OC (centres undefined),77.8% (inactive)
5,COc1ccc(CCNC(=O)COc2ccc(S(=O)(=O)NCC(C)C)cc2Cl)cc1OC,84.8% (inactive)
6,Cc1ccc(S(=O)(=O)NCc2ccc(C(=O)NCCCN3CCC(Cc4ccccc4)CC3)cc2)cc1,82.9% [at 20 µM] (inactive)
7,COc1cc(CNC(C)(C)CO)cc(Br)c1OCc1ccc(Cl)cc1,81.2% (inactive)
8,CC(=O)N1CCN(CC(=O)Nc2c(Cl)ccc(C)c2Cl)CC1,89.8% (inactive)
9,Cc1nn(Cc2ccc(Cl)cc2)c(C)c1NC(=O)CSc1nc2c(c(C(F)(F)F)n1)CCc1ccccc1-2,79.5% [at 20 µM] (inactive)
10,COc1cc2c(OC(C)=O)c3c(c(-c4ccc5c(c4)OCO5)c2cc1OC)C(=O)OC3,91% (inactive)
11,COc1ccc(NC(=O)CSc2nc3c(sc4ccccc43)c(=O)n2CCCN2CCCC2)cc1,75.6% (inactive)
12,C=CCn1cc(C(=O)NCCCOCC)c(=O)c2cc(S(=O)(=O)N(CC)CC)ccc21,84.2% (inactive)
13,O=S(=O)(/C=C/c1ccccc1)Oc1ccccc1,80.8% (inactive)
14,CCOC(=O)c1[nH]c2ccccc2c1NC(=O)CC(C)(C)C,83.8% (inactive)
15,O=C(Nc1ccc(F)cc1)c1nc[nH]c1C(=O)Nc1ccccc1[N+](=O)[O-],102% [at 20 µM] (inactive)
16,Cc1ccc(-c2cc(C(=O)NCCCN3CCCC3)c3ccccc3n2)cc1C,84.5% (inactive)
17,Cc1cc(N2CCN(C)CC2)nc2ccc(NC(=S)NCc3cccs3)cc12,72.5% [at 20 µM] (inactive)
18,CN(C)CCCN(C(=O)c1ccco1)c1nc2ccc(Cl)cc2s1,83.3% (inactive)
19,Cn1c(N)c(C(=O)CSc2nc3ccccc3c(=O)n2CCCN2CCOCC2)c(=O)n(C)c1=O,87.8% (inactive)
20,Cc1onc(-c2cccc(Cl)c2Cl)c1C(=O)O/N=C(\N)c1ccc([N+](=O)[O-])o1,80.5% (inactive)

row,Structure (SMILES),viability
1,COc1ccc(C(=O)CSc2nnc(-c3ccc(S(=O)(=O)N4CCOCC4)cc3)o2)cc1,93.2% [at 20 µM] (inactive)
2,COc1ccc(NC(=O)CSc2nc3ccccc3c(=O)n2CCCN2CCC(C)CC2)c(OC)c1,81.7% [at 20 µM] (inactive)
3,O=C(CCN1C(=O)/C(=C\c2ccccc2Cl)SC1=S)N1CCN(c2ccccc2)CC1,76.2% [at 20 µM] (inactive)
4,O=C(CSc1nc2ccccc2c(=O)n1-c1ccc(F)cc1F)Nc1ccc2c(c1)CCC2,71.6% [at 20 µM] (inactive)
5,CCOC(=O)c1cn(CC(=O)Nc2ccc(C(C)C)cc2)nn1,88.6% (inactive)
6,O=C(O)C1CCCN1C(=O)c1cncc(Br)c1 (centres undefined),100% [at 20 µM] (inactive)
7,O=C(NC1CCCCC1)C(c1ccc(Cl)cc1)N(C(=O)c1ccccn1)c1cccnc1 (centres undefined),79.4% (inactive)
8,CC(C)(C)n1nnnc1C(c1ccccc1)N1CCc2ccccc2C1 (centres undefined),78.3% [at 20 µM] (inactive)
9,CCOC(=O)c1cnc2ccc(OC)cc2c1Nc1ccc(N2CCN(C)CC2)cc1,79.1% (inactive)
10,CCc1nn(CC(=O)NC2CCN(Cc3ccccc3)CC2)c(=O)c2cc3cc(F)ccc3n12,81.2% [at 20 µM] (inactive)
11,O=C(Nc1cccnc1Cl)c1cc(-c2ccc(Cl)cc2)on1,86.7% [at 20 µM] (inactive)
12,CCN(CC)S(=O)(=O)c1ccc(OC)c(NC(=O)c2cccc([N+](=O)[O-])c2C)c1,83% [at 20 µM] (inactive)
13,CN1CCN(C(=O)CCN2C(=O)/C(=C/c3cccc(Br)c3)SC2=S)CC1,78.5% (inactive)
14,CC(C)n1cc(/C=C2/SC(=O)N(CC(=O)Nc3ccc4c(c3)OCO4)C2=O)c2ccccc21,83.5% [at 20 µM] (inactive)
15,Cc1ccc2cc(C#N)c(N3CCCN(C(=S)NCCCN(C)C)CC3)nc2c1,79.4% (inactive)
16,Cn1cc(CN2CCCC(C(=O)Nc3cccc(-c4cc5ccccc5[nH]4)c3)C2)cn1 (centres undefined),79.5% (inactive)
17,CCN(CC)S(=O)(=O)c1cc(C(=O)Nc2cc(Cl)ccc2N2CCN(C)CC2)ccc1Cl,82.8% (inactive)
18,Cc1ccccc1CN(CC(=O)Nc1cccc([N+](=O)[O-])c1)S(=O)(=O)c1ccc(Cl)cc1,80.2% (inactive)
19,Cc1ccc2nc(N(CCCN(C)C)C(=O)CCc3ccccc3)sc2c1,78.6% (inactive)

# Reference: PubChem BioAssay AID1650 (Southern Research Specialized Biocontainment Screening …, 2009)
